From PubChem BioAssay
HCV inhibitor: HCV inhibition | Potency, µM (series often up to 41.8 µM), for the others: top-dose activity change, negative = inhibition, usual class: inhibitors | Huh7.5.1 HCVcc-Cre infection, luciferase reporter, 44 h | 3.4% of 340,000 active; note: potency is the fitted concentration of half-maximal effect
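Reporter virus HCVcc-Cre (~0.5 moi) infects cells exposed to compound; seeding density 1,000 cells/well with 4 h settling beforehand. Luminescence, 15 sec read, taken 44 h post-infection following a 15 min RT substrate incubation.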
Pf growth 96h: P. falciparum growth inhibition at 96 hours; Potency, µM (titrated, usually from 28.7 µM), without a hit: at the top dose activity change, negative = inhibition, hits mostly inhibitors; P. falciparum luciferase reporter growth, 96 h; 6.9% of 320,000 active; note: potency is the fitted concentration of half-maximal effect
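Parasite growth measured via integrated firefly luciferase reporter in P. falciparum. Infected erythrocytes at 2% hematocrit, 0.05% parasitemia final were treated 96 hours at 37 C under 5% CO2, and luminescence was read.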
LASV entry inh: Lassa virus entry inhibition. 1.2% of 300,000 active. Potency, µM (series often up to 37.9 µM), for the others: at the top dose activity change, negative = inhibition, most hits filed as inhibitors. Lassa virus pseudotype entry inhibition, cell reporter; calls by dose curve; tested in HEK293 cells; note: potency is the fitted concentration of half-maximal effect; nearly all actives have a fitted effect of over 50% in size
HCMV inh: human cytomegalovirus inhibition | AID 1259415 | HFF cells, HCMV-luciferase reporter, 72 h; active compounds read low | 4.5% of 410,000 active | activity change, negative = inhibition, % at 57.5 µM; in the data active = activity change below about -60%; inconclusive = no clear call, values can overlap the other calls; inactive = above about -39%
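Two-dose cell screen: HFF monolayers treated with compounds and infected with luciferase-expressing HCMV at 1 PFU/cell, 72 h at 37C, then lysed for luciferase measurement.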
MARV entry inh: Marburg virus entry inhibition | Marburg virus pseudotyped entry inhibition, cell reporter | Potency, µM (doses to about 37.8 µM), without a hit: at the top dose activity change, negative = inhibition, actives largely listed as inhibitors | 1.8% of 300,000 active; calls by dose curve; tested in HEK293 cells; note: potency is the fitted concentration of half-maximal effect
Pf growth 48h: inhibits P. falciparum growth in the first generation, 48 h; Potency, µM (highest dose often 28.7 µM), for inactives: top-dose activity change, negative = inhibition, usual class: inhibitors; 5.9% of 310,000 active; P. falciparum luciferase growth in erythrocytes, 48 h; note: potency is the fitted concentration of half-maximal effect
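Luciferase-expressing P. falciparum in infected erythrocytes (2% hematocrit, 0.1% parasitemia final) in RPMI 1640/0.5% Albumax were exposed to compound for 48 hours at 37 C, 5% CO2; growth read as luminescence.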
An asterisk follows results filed as active; ? = inconclusive; . = no result shown; [ ] = remark or other dose. In the library only some 14% were active in any assay of this set; here they are far more common. Unless noted, calls come from the whole dose curve; as a rule, active = well fitted inhibition curve with a large enough effect; inconclusive = small, poorly fitted or top-dose-only effect, or another doubt; inactive = no such curve, though single readings can be large or run the other way. % is set by controls: 0 for no effect and ±100 for the full control effect.

SMILES	HCV inhibitor	Pf growth 96h	LASV entry inh	HCMV inh	MARV entry inh	Pf growth 48h
O=c1c2ccccc2ncn1-c1ccc(Cl)cc1[N+](=O)[O-]	1.0%	?	.	?	.	-5.0%
O=C(Nc1nc2n(n1)C(c1ccccc1)C=C(c1ccccc1)N2)c1ccccc1 (stereo not drawn)	.	.	11.5%[46.1 µM]	-12.7	-5.9%[46.1 µM]	.
COC1CCCN(Cc2cn(C)nc2-c2ccc(Oc3ccccc3)cc2)C1 (stereo not drawn)	-4.0%	?	4.8%[46.1 µM]	8.1	?	2.1%
Cc1cc(C(=O)Nc2cccc(-c3ccc(N4CCOCC4)nn3)c2)ccc1[N+](=O)[O-]	10µM*	10.4µM*	?	-25.1	?	?
O=C1NC(=O)/C(=C\c2ccc(N3CCOCC3)o2)N1	10.5%	?	-8.5%[46.1 µM]	-5.2	0.0%[46.1 µM]	7.38µM*
CC(C(Sc1ccccc1N)c1ccccc1)[N+](=O)[O-] (stereo not drawn)	7.3%	0.0%	.	-66.8*	.	2.62µM*
COc1ccc(S[C@]2(c3nc(C)no3)CC(=O)N[C@@H]2c2ccc(OC)cc2)cc1	.	.	.	-2.3	.	.
O=C(O)c1ccc2c(c1)C(=O)N(CCc1ccc(O)cc1)C2=O	.	-6.9%	.	.	.	3.1%
COc1ccc(-c2csc3ncnc(N4CCN(S(=O)(=O)c5ccc(C(C)=O)cc5)CC4)c23)cc1	?	2.33µM*	?	-21.2	-17.3%	1.65µM*
CCC(CC)C(=O)NCc1nc2cccnc2n1Cc1ccc(F)cc1	.	.	0.6%[46.1 µM]	?	.	.
Cc1ccc(CC(=O)Nc2c(C(=O)N3CCN(c4ccccc4F)CC3)oc3ccccc23)cc1	.	.	0.3%[46.1 µM]	-21.0	-14.8%[46.1 µM]	.
CCOc1ccc(NC(=O)/C=C/c2ccccc2)c([N+](=O)[O-])c1	?	8.28µM*	18.6%	36.6	-26.1%	9.28µM*
Cc1nn(-c2ccccc2)c(N2CCCC2)c1/C=N/Nc1ccc(S(=O)(=O)Nc2ccccc2)cc1[N+](=O)[O-]	-27.2%	?	-0.4%	?	?	3.29µM*
CCOCC(=O)Nc1nc2ccc(OCC)cc2s1	-23.1%	4.4%	?	79.6	?	39.0%
CC(=O)Nc1ccc(NC(=O)c2sc3nc4n(c(=O)c3c2C)CCCCC4)cc1	?	?	?	-82.4*	-19.8%	-10.2%
Cc1cc(-c2ccc(N3CCOCC3)cc2)nc2ccccc12	?	190.0%	-23.7%	64.4	?	201.7%
Cc1oc2c(cc(NS(=O)(=O)c3cccs3)c3ccccc32)c1C(=O)OC(C)C	-24.4%	9.28µM*	-25.2%	126.2	-26.9%	?
COC(=O)[C@]12C[C@H](CC(=O)N3CCC(c4ccccc4)CC3)C(=O)N(Cc3ccc4c(c3)OCO4)C1=C[C@H](C(C)(C)C)O[C@@H]2C	.	.	.	25.3	.	.
Cc1ccccc1OCC(=O)NNC(=O)CCc1ccccc1	17.2%	?	.	-17.7	.	0.0%
Cc1cc(CN2CCN(CC(=O)Nc3cc(Cl)ccc3-n3cncn3)CC2)no1	-0.9%	2.08µM*	-0.4%	-0.4	10.0%	2.08µM*
C=CC[C@H]1CC(C)=C[C@H](CC=C)N1	18.3%	?	0.7%[46.1 µM]	10.5	-1.3%[46.1 µM]	0.928µM*
CC1CC(C)CN(S(=O)(=O)c2ccc(C(=O)NCc3ccco3)cc2)C1 (stereo not drawn)	?	8.28µM*	?	-10.2	-8.1%[46.1 µM]	?
CCCCCCCCN1C(=O)[C@H](CC(=O)N2CCOCC2)C[C@@]2(C(=O)OC)CCCCC=C12	.	.	.	-12.9	.	.
O=C(Cn1nnc(-c2ccc(N3CCOCC3)cc2)n1)N1CCOCC1	5.9%	267.5%	.	.	.	129.0%
COc1ccc(Nc2cc(C)nc3ccc(OC)cc23)cc1	?	-7.5%	?	?	?	?
SMILES	HCV inhibitor	Pf growth 96h	LASV entry inh	HCMV inh	MARV entry inh	Pf growth 48h
COc1ccc(CN(C2CCCC2)S(=O)(=O)c2cc(Br)ccc2Br)c(OC)c1	.	.	.	-39.1	?	.
Cc1c(C(C)C)c(=O)n(-c2ccc(S(=O)(=O)NC3CCCCC3)cc2)n1C	5.01µM*	?	?	-89.3*	?	-6.7%
COc1ccccc1NC(=O)C1CC(C)OC1=O (stereo not drawn)	6.3%	.	-11.3%[46.1 µM]	8.7	11.3%[46.1 µM]	.
CCOc1ccc(C2c3c(-c4ccccc4O)n[nH]c3C(=O)N2Cc2cccnc2)cc1OC (stereo not drawn)	.	.	-23.2%[46.1 µM]	-3.5	-2.4%[46.1 µM]	.
O=C(Nc1ccncc1)Nc1ccccn1	11.0%	8.28µM*	3.3%	?	-13.4%	-10.3%
COc1ccc(CCn2c(SCC(=O)Nc3cc(C)on3)nc3ccccc3c2=O)cc1OC	14.2%	0.0%	3.4%	18.9	10.4%	46.5%
CN(C(=O)c1ccco1)c1nc2c(s1)CCCC2	-11.3%	265.1%	6.31µM*	72.2	?	.
Cc1ccc(C)c(S(=O)(=O)c2nnn3c2nc(NC2CCCCC2)c2sccc23)c1	.	.	-18.2%[46.1 µM]	-29.9	.	.
CCCc1nc2c(C)cc(Br)cn2c1Cc1ccc(OC)cc1C	.	.	.	9.5	.	.
COc1ccc(Cn2c(=O)oc3ccc(C)cc32)cc1OC	14.1µM*	-20.2%	?	-94.5*	?	-8.3%
Cc1ccc(C(=O)NC(=S)Nc2ccc(N3CCOCC3)cc2)cc1C	7.94µM*	?	-20.9%	-24.4	?	-2.9%
COC(=O)Cn1c(CN(Cc2ccccc2)Cc2ccccc2)nc2c1c(=O)[nH]c(=O)n2C	5.7%	?	-17.8%	-6.4	-19.9%	?
COc1ccccc1NS(=O)(=O)c1ccc(NN=C2CCCC2)c([N+](=O)[O-])c1	?	11.7µM*	-16.5%	-78.7*	?	-29.4%
Cc1cc(C)c2c(c1)-c1c(ssc1=S)C(C)(C)N2C(=O)CSc1nncn1C	12.6µM*	?	?	6.4	14.1µM*	4.65µM*
Oc1ccc(C2Nc3cccc4cccc(c34)N2)c(O)c1	1.4%	1.47µM*	7.0%	-11.9	-9.8%	6.57µM*
CC(=O)N1CCN(c2ccc(NCc3ccc(C)cc3)cc2)CC1	-20.2%	19.9%	-5.7%	-4.0	14.9%	-18.7%
C[C@H](CO)N1C[C@H](C)[C@@H](CN(C)C)Oc2c(NS(=O)(=O)c3ccc(F)cc3)cccc2C1=O	0.0%	.	.	-73.0*	.	.
NC(=O)COc1ccc(-c2noc(COc3ccc(Cl)cc3)n2)cc1	.	.	-12.7%[46.1 µM]	16.8	-0.7%[46.1 µM]	.
CCc1cc(C(=O)N2CCCC(N3CCN(c4cccc(C(F)(F)F)c4)CC3)C2)n(C)n1 (stereo not drawn)	10µM*	7.3%	.	?	.	?
CC(=O)N1CCC(C(=O)N2c3ccccc3N=C(c3ccc(C(F)(F)F)cc3)C2C(=O)NC(C)(C)C)CC1 (stereo not drawn)	.	.	.	42.1	.	.
CC(SCc1ccccc1)C(=O)N/N=C/c1ccc(OCC(=O)NCc2ccco2)cc1 (stereo not drawn)	11.2µM*	1.65µM*	?	-28.4	?	3.7%
COC1OC(O)C(NC(=O)C(F)(F)F)CC1O (stereo not drawn)	19.1%	.	15.8%	-2.1	-1.6%	.
CC1CCCN(c2ccc(F)cc2N)C1 (stereo not drawn)	?	?	?	-77.6*	?	?
